SRC3 TRFRET art: counter-screen for PPARgamma SRC-3 recruitment agonists: TR-FRET artefact. TR-FRET ratio at 8 µM. PPARgamma/SRC-3 format; hits give high values. hit rate 0.39% among 99,000; in the data active = TR-FRET ratio above about 2000
SRC1 TRFRET art: TR-FRET artefact, counter-screen to PPARgamma/SRC-1 agonist assay; TR-FRET detection artefact counter-screen, emission ratio; hits give high values; TR-FRET ratio at 8 µM; AID 1051; hit rate 0.34% among 99,000; in the data active = TR-FRET ratio above about 2300
PPARg SRC1 recr: promotes SRC-1 coactivator recruitment by human PPARgamma; P37231; PPARgamma-SRC-1 coactivator recruitment biochemical assay; activation, % at 8 µM; hit rate 0.41% among 200,000; AID 631; in the data active = activation above about 19%;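 also: 0% = DMSO and 100% = reference agonist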
Target sequence (P37231 whole entry, looked up): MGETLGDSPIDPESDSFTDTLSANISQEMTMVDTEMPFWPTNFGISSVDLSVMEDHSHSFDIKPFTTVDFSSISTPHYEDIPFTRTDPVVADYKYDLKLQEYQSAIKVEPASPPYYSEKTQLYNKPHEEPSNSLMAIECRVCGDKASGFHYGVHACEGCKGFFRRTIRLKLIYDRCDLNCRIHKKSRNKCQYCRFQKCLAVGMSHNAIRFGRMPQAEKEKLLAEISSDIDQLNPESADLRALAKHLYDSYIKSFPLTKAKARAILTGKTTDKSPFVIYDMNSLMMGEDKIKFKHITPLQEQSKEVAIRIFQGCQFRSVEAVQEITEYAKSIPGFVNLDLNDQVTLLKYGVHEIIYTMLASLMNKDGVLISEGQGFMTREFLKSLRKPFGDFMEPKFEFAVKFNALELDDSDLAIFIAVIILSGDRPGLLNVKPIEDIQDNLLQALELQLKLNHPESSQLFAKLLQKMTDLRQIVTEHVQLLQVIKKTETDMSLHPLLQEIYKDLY
PPARg SRC-2 ag: promotes SRC-2 coactivator recruitment by human PPARgamma; P37231; PPARgamma LBD-SRC-2 recruitment, biochemical; activation, % at 8 µM; hit rate 0.34% among 200,000; AID 1032;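 also: 0% = vehicle and 100% = reference agonist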
SRC2 TRFRET art: TR-FRET artefact, counter-screen to PPARgamma/SRC-2 agonist assay | hit rate 0.4% among 200,000 | hits give high values | TR-FRET ratio at 8 µM; in the data active = TR-FRET ratio above about 2000
PPARg SRC-3 ag: promotes SRC-3 coactivator recruitment by human PPARgamma | biochemical PPARgamma/SRC-3 coactivator recruitment assay | activation, % at 8 µM | hit rate 0.26% among 200,000 | P37231; in the data active = activation above about 23%;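 also: 0% = DMSO and 100% = reference agonist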
PPARg SRC2 ag: human PPARgamma SRC-2 recruitment agonism, confirmation; shares compounds with PPARg SRC-3 ag; biochemical SRC-2 recruitment by PPARgamma; activation, % at 8 µM; hit rate 52% among 790;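 also: 0% = vehicle alone and 100% = reference agonist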
PPARg SRC1 conf: human PPARgamma SRC-1 recruitment agonism, confirmation; activation, % at 8 µM; PPARgamma–SRC-1 coactivator recruitment biochemical assay; hit rate 43% among 790; shares compounds with PPARg SRC-3 ag; in the data active = activation above about 20%;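 also: 0% = vehicle wells and 100% = reference agonist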
PPARg SRC3 conf: human PPARgamma SRC-3 recruitment agonism, confirmation. shares compounds with PPARg SRC-3 ag. biochemical PPARgamma-SRC-3 coactivator recruitment, agonist mode. AID 1301. activation, % at 8 µM. hit rate 29% among 790; in the data active = activation above about 24%;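 also: 0% = vehicle wells and 100% = reference agonist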
Active calls of the source: *; nt = no result given; ! = repeats disagree. Shown are actives, neighbours in structure and some others; about 0.9% of the full set was active somewhere. Rule as the data show it, unless noted: active = activation above about 22%; inactive = the rest.

SMILES	SRC3 TRFRET art	SRC1 TRFRET art	PPARg SRC1 recr	PPARg SRC-2 ag	SRC2 TRFRET art	PPARg SRC-3 ag	PPARg SRC2 ag	PPARg SRC1 conf	PPARg SRC3 conf
Cc1ccc(C(C)NC(=O)/C(C#N)=C\c2c(C)[nH]c3ccccc23)cc1 (configuration not stated)	nt	nt	19.1*	9.8	1569	4.5	5.5	16.6	14.4
Cc1ccc2cc(C#N)c(SCC(=O)NNC(=O)Cc3ccccc3)nc2c1	1337	1663	-3.0	3.7	1250	4.4	nt	nt	nt
Oc1cc2c(cc1O)C1c3ccc(O)c(O)c3OCC1(O)C2 (configuration not stated)	1777	2256	27.1*	21.6	1683	10.1	8.7	6.4	2.3
CC1CCCN(C(=O)c2ccc3c(c2NCCO)C(=O)c2ccccc2C3=O)C1 (configuration not stated)	nt	nt	8.4	14.5	1480	17.3	nt	nt	nt
CCn1c(=O)cc(SCC(=O)NCC2CCCO2)c2ccccc21 (configuration not stated)	nt	nt	30.9*	50.1*	2825*	65.8*	35.5*	21.4*	22.6
Cc1[nH]nc2c1C(c1ccsc1C)C(C#N)=C(N)O2 (configuration not stated)	nt	nt	1.5	-1.0	1409	-5.4	nt	nt	nt
S=c1[nH]cnc2sc(-c3ccccc3)cc12	2631*	3261*	46.4*	51.7*	2602*	30.1*	33.0*	22.2*	20.7
CSc1nc2sc3c(c2c2nnnn12)CCCC3	nt	nt	44.9*	20.3	2081*	69.7*	50.1*	39.5*	25.9*
Oc1ccc(N=Cc2cc(Br)c(N3CCOCC3)o2)cc1	1705	1576	-6.2	-0.1	1652	5.9	nt	nt	nt
CC(C)(C)c1ccc(C(=O)NC(=S)NNC(=O)c2cccs2)cc1	1675	2055	8.8	14.7	1584	26.0*	6.8	6.4	8.5
Cc1nn(CCCC(=O)N2CCN(c3ccc(F)cc3)CC2)c(C)c1[N+](=O)[O-]	1632	1827	11.7	5.9	1556	3.9	nt	nt	nt
Cc1ccc(C)c(NC(=O)CSc2nc3ccc(N4C(=O)c5ccccc5C4=O)cc3s2)c1	1685	1728	-1.0	-5.4	1712	-0.1	nt	nt	nt
Cc1ccc(C2C(C(=O)c3cccs3)=C(O)C(=O)N2c2nnc(C)s2)cc1 (configuration not stated)	2078*	2419*	22.9*	12.3	2089*	6.8	19.9	17.5	13.7
CC(=O)N1CCc2ccc(S(=O)(=O)N3CC(C)OC(C)C3)cc21 (configuration not stated)	1495	1836	-2.1	-3.2	1611	-1.1	nt	nt	nt
CC(C)(C)c1ccc(OCC(=O)Nc2ccc3c4c(cccc24)C(=O)NC3=O)cc1	1741	2184	14.4	13.9	1795	32.9*	13.0	13.6	10.4
CSc1ccccc1-c1nnc(-c2ccc(Cl)cc2Cl)o1	nt	nt	1.9	3.5	1526	7.0	nt	nt	nt
CS(=O)(=O)NN1C(=O)c2ccccc2NC1c1c[nH]c2ccccc12 (configuration not stated)	1592	1764	2.5	-4.0	1572	-1.2	nt	nt	nt
Cc1cc(SCC(=O)c2ccc3c(c2)OCO3)nc2ccccc12	nt	nt	20.0*	37.1*	3038*	43.5*	70.0*	57.5*	47.1*
Cc1ccc2oc(-c3ccc(NC(=O)c4ccncc4)cc3O)nc2c1	1692	1908	14.4	13.6	1588	-4.1	nt	nt	nt
CCOC(=O)CSc1nnc(-c2cccs2)n1-c1ccccc1	nt	nt	6.5	6.4	1676	5.8	nt	nt	nt
O=C(C1=C(O)C(=O)N(CCc2ccccc2)C1c1ccncc1)c1cc2ccccc2o1 (configuration not stated)	2106*	2514*	20.6*	24.6*	2092*	10.4	26.2*	17.9	18.1
Cc1ccc(NC(=O)CN2C(=O)N/C(=C/c3cc(C)n(-c4ccc(C(=O)O)cc4)c3C)C2=O)cc1	1621	1781	-2.2	5.2	1549	1.1	nt	nt	nt
c1ccc(Sc2ncnc3c2oc2ccccc23)nc1	nt	nt	2.2	15.3	1640	6.6	nt	nt	nt
